From PubChem BioAssay come the findings set out here.

This experiment in a line: differential killing of epithelial or mesenchymal cells, primary screen, imaging, PC-3E GFP, TEM4-18 mCherry, co-culture (AID 1345086).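 On all read-outs here: cells exposed to compound for 72 h before imaging.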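 On red/green cell ratio (normalised): normalised mesenchymal count divided by normalised epithelial count so high means epithelial killing.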 As to conditions: imaging cell counts, at 1 µM; for red/green cell ratio (normalised): actives lie on both sides, counts scaled to control wells, 1 = unselective.
[1] abbreviates: measured here: epithelial PC-3E GFP cell survival.
Setting [2] is: measured here: mesenchymal TEM4-18 mCherry cell survival.

Active and inactive are the calls of the source.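 How the source made its calls: active means compounds killing one labelled cell type while sparing the other, by normalised counts and ratio limits, not self-fluorescent; inactive means the rest.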

Take `C/C=C\C(=O)O[C@@H]1[C@H](O)[C@@H](O)CO[C@@H]1C`: the red/green cell ratio (normalised) is 1.01 (inactive). This compound registered a normalised cell number under setting [1] of 0.99. Besides, under setting [2], the normalised cell number came to 0.99.

Take `O=C(O)CS`: the red/green cell ratio (normalised) was 1.05 (inactive). Moreover, the normalised cell number under setting [1] was 1.25. Besides, the normalised cell number under setting [2] amounted to 1.3.

For `C/C(=C\CO)CC[C@H](C)CCC[C@H](C)CCCC(C)C`, the red/green cell ratio (normalised) is 1.12 (inactive). Besides, the normalised cell number under setting [1] was 0.97. The compound further gave a normalised cell number under setting [2] of 1.09.

With `c1ccc(SCC2CCCNC2)cc1` (stereo not given), the red/green cell ratio (normalised) was 0.86 (inactive). The normalised cell number under setting [1] is 1.24. The normalised cell number under setting [2] was 1.06.

On to `OC[C@H]1O[C@H](OCCCc2ccc(O)cc2)[C@H](O)[C@@H](O)[C@@H]1O`, for which the red/green cell ratio (normalised) is 1.19 (inactive). This compound also had a normalised cell number under setting [1] of 0.9. Also, the normalised cell number under setting [2] was 1.07.

`CC1(C)C[C@H]2[C@@]1(O)[C@@H](O)C[C@]1(C)[C@H](O)C=C[C@]21CO`: the red/green cell ratio (normalised) is 0.9 (inactive). Besides, under setting [1], the normalised cell number stood at 1.19. This compound also displayed a normalised cell number under setting [2] of 1.07.

As for `O=C1C=CC2(Oc3cccc4cccc(c34)O2)[C@H]2[C@H]1[C@@H](O)CC[C@H]2O`, the red/green cell ratio (normalised) was 1.07 (inactive). Under setting [1], this compound yielded a normalised cell number of 0.95. The normalised cell number under setting [2] worked out at 1.01.

As for `O=C(Cc1ccncc1)c1ccc(F)cc1`, the red/green cell ratio (normalised) was 1.16 (inactive). Under setting [1], this compound had a normalised cell number of 0.82. In addition, the normalised cell number under setting [2] stood at 0.95.

With `[N-]=[N+]=NC1[C@@H](O)C2OC(c3ccccc3)OCC2O[C@@H]1Sc1ccccc1` (stereo not given in full), the red/green cell ratio (normalised) was 1.1 (inactive). Under setting [1], this compound yielded a normalised cell number of 0.95. The same compound had a normalised cell number under setting [2] of 1.04.

Take `CC(=O)OCC1=C[C@]2(O)CC3=C(CC24O[C@@H]4C1=O)[C@@]1(C)CCCC(C)(C)[C@@H]1CC3` (stereo not given in full): the red/green cell ratio (normalised) was 1.02 (inactive). Also, under setting [1], the normalised cell number turned out to be 0.93. The same compound registered a normalised cell number under setting [2] of 0.94.

Turning to `CN[C@H]1[C@@H](O[C@@H]2[C@@H](O[C@@H]3[C@@H](O)[C@H](O)[C@@H](N=C(N)N)[C@H](O)[C@H]3N=C(N)N)O[C@H](C)[C@@]2(O)CO)O[C@H](CO)[C@@H](O)[C@@H]1O`, the red/green cell ratio (normalised) was 0.84 (inactive). In addition, the normalised cell number under setting [1] was 1.23. Moreover, the normalised cell number under setting [2] worked out at 1.03.

With `COC(=O)c1c[nH]c2c(OC)c(F)c(F)cc2c1=O`, the red/green cell ratio (normalised) is 1.14 (inactive). Under setting [1], the normalised cell number was determined as 1.06. The same compound came in with a normalised cell number under setting [2] of 1.21.

As for `O=C(NCC1O[C@@H](OC2C(NC(=O)c3ccccc3)C[C@@H](NC(=O)c3ccccc3)[C@H](OC3OC(COS(=O)(=O)O)[C@@H](OS(=O)(=O)O)[C@H](NC(=O)c4ccccc4)[C@H]3OS(=O)(=O)O)[C@H]2OS(=O)(=O)O)[C@H](OS(=O)(=O)O)[C@@H](OS(=O)(=O)O)C1OS(=O)(=O)O)c1ccccc1` (stereo not given in full), the red/green cell ratio (normalised) is 1.21 (inactive). The same compound registered a normalised cell number under setting [1] of 0.96. This compound yielded a normalised cell number under setting [2] of 1.16.

For the compound `Cc1ccc(S[C@H]2OC(CO)C(O)[C@H](O)[C@@H]2N)cc1` (stereo not given in full), the red/green cell ratio (normalised) is 0.98 (inactive). The normalised cell number under setting [1] is 1. The normalised cell number under setting [2] is 0.97.

For the compound `CC(CCOc1ccc(C(=O)O)cc1)C(=O)O` (stereo not given), the red/green cell ratio (normalised) is 1.1 (inactive). Under setting [1], this compound came in with a normalised cell number of 1.03. The compound further showed a normalised cell number under setting [2] of 1.14.

As to `Cc1cc(O)c2c(c1)Cc1cccc(O)c1C2=O`, the red/green cell ratio (normalised) was 0.94 (inactive). Under setting [1], this compound gave a normalised cell number of 1.28. Under setting [2], the normalised cell number came to 1.2.

On to `CC(=O)[C@H]1CCC2C3C=CC4=CC(=O)CC[C@@]4(C)C3CC[C@@]21C` (stereo not given in full), for which the red/green cell ratio (normalised) was 0.68 (inactive). This compound came in with a normalised cell number under setting [1] of 1.28. The same compound displayed a normalised cell number under setting [2] of 0.87.

Regarding `CC1(C)S[C@@H]2[C@H](NC(=O)C(N)c3ccc(O)cc3)C(=O)N2[C@H]1C(=O)O` (stereo not given in full), the red/green cell ratio (normalised) is 0.84 (inactive). For the same compound, the normalised cell number under setting [1] was 1.22. Further, under setting [2], the normalised cell number is 1.02.

Regarding `Nc1nc(=S)c2ncn(C3O[C@H](CO)[C@@H](O)[C@H]3O)c2[nH]1` (stereo not given in full), the red/green cell ratio (normalised) was 0.83 (inactive). Besides, the normalised cell number under setting [1] turned out to be 1.02. The normalised cell number under setting [2] was found to be 0.85.

Consider `C=C1C(=O)OC(C(=O)OC)C1(O)CCCCCCCCC` (stereo not given), for which the red/green cell ratio (normalised) was 1.05 (inactive). This compound returned a normalised cell number under setting [1] of 0.99. This compound also returned a normalised cell number under setting [2] of 1.04.

Turning to `CC(=O)O[C@H]1C[C@@]2(C)C(CCC3[C@@]4(C)C=CC(=O)[C@@H](C)C4[C@H](OC(C)=O)C(=O)[C@@]32C)/C1=C(/CCC=C(C)C)C(=O)O` (stereo not given in full), the red/green cell ratio (normalised) is 0.99 (inactive). Under setting [1], the normalised cell number amounted to 0.92. Besides, the normalised cell number under setting [2] came out at 0.91.

Take `COC1O[C@@H]2O[C@]3(C)CC[C@H]4[C@H](C)CC[C@@H]([C@H]1C)[C@@]24OO3` (stereo not given in full): the red/green cell ratio (normalised) is 0.81 (inactive). Moreover, under setting [1], the normalised cell number turned out to be 0.82. Besides, the normalised cell number under setting [2] stood at 0.67.

With `Cc1cc(O)c(C(=O)c2c(O)cccc2O)c(C(=O)O)c1`, the red/green cell ratio (normalised) is 0.99 (inactive). In addition, the normalised cell number under setting [1] was found to be 1.15. The compound also returned a normalised cell number under setting [2] of 1.14.

With `COc1cc2c(cc1OC)Cc1cc(OC)c(OC)cc1Cc1cc(OC)c(OC)cc1C2`, the red/green cell ratio (normalised) is 1.03 (inactive). The normalised cell number under setting [1] was found to be 1.01. The normalised cell number under setting [2] is 1.04.

As for `CC(=O)O[C@H]1CC2CCC3C(CC[C@@]4(C)C3C[C@H]([N+]3(C)CCCCC3)[C@@H]4OC(C)=O)[C@@]2(C)C[C@@H]1[N+]1(C)CCCCC1` (stereo not given in full), the red/green cell ratio (normalised) was 0.99 (inactive). Also, the normalised cell number under setting [1] was 0.95. Under setting [2], this compound had a normalised cell number of 0.94.

With `C[C@@H]1C=C2C=C[C@@](C)(O)[C@](C)(C(=O)CCO)[C@H]2[C@@H](O)C1`, the red/green cell ratio (normalised) was 0.85 (inactive). The compound further displayed a normalised cell number under setting [1] of 1.08. Under setting [2], this compound displayed a normalised cell number of 0.91.

Regarding `O=c1c2cc(O)c(O)cc2oc2cc(O)c(C3O[C@H](CO)[C@H](O)[C@@H](O)[C@H]3O)c(O)c12` (stereo not given in full), the red/green cell ratio (normalised) was 0.86 (inactive). Further, the normalised cell number under setting [1] is 0.99. The normalised cell number under setting [2] turned out to be 0.85.

With `O=C1N[C@@H]2[C@@H](Sc3ccccc3)OC(CO)C(O)[C@@H]2O1` (stereo not given in full), the red/green cell ratio (normalised) is 0.97 (inactive). Moreover, under setting [1], the normalised cell number amounted to 1. This compound also showed a normalised cell number under setting [2] of 0.97.

On to `O=C1C[C@@H]2[C@H](Br)[C@@H](O)C[C@@H]2O1`, for which the red/green cell ratio (normalised) is 0.73 (inactive). Under setting [1], the normalised cell number was determined as 1.24. For the same compound, under setting [2], the normalised cell number came out at 0.91.

Turning to `CC(CC(=O)N1CCOC1=O)N1C(=S)SC[C@H]1c1ccccc1` (stereo not given in full), the red/green cell ratio (normalised) is 0.8 (inactive). The compound further showed a normalised cell number under setting [1] of 1.08. In addition, the normalised cell number under setting [2] was determined as 0.87.
